# Experimental data taken from PubChem BioAssay (NCATS).
# Values joined by “and” are separate entries in the source; they are usually repeats but may differ in a detail not shown here. Equal values may be shown once. Records with an inconclusive call do not appear. The source holds several records for some structures; these can differ, active in one and inactive in another. Active and inactive are the calls of the source. The call rests on the fitted dose curve; in most records, active means well fitted curve in the direction sought with a large enough effect; inconclusive means small, poorly fitted or top-dose-only effect, or another doubt; inactive means no such curve, though single readings can be large; an effect the other way counts as inactive or inconclusive.
# Key:
# [1] = Quantitative highthroughput screen to assess conditional lethalithy of NOMO1 cells grown in RPMI1640 with untreated serum (RPMI+s) (AID 1963876); conditions: NOMO1 AML cells in RPMI+serum, CellTiter-Glo viability, 48 h; series mostly up to 45.8 µM; further: nearly all actives have a fitted effect of over 35% in size; further: potency means the concentration at half of the fitted maximal effect;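 on viability: 100% = DMSO wells and 0% = empty wells without cells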
# Summary of the method: (§1)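 Each medium arm—HPLM with 10% dialyzed FBS, or RPMI1640 with 5 mM glucose and 10% untreated or dialyzed FBS—was screened against an 11-point, 3-fold compound titration for 48 h at 37 °C, with CellTiter-Glo luminescence as endpoint.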
# [2] = Quantitative highthroughput screen to assess conditional lethalithy of NOMO1 cells grown in RPMI1640 with dialyzed fetal bovine serum (RPMI+ds) (AID 1963877); conditions: NOMO1 in RPMI+dialyzed FBS viability, ATP luminescence, 48 h; series mostly up to 45.8 µM; further: nearly all actives have a fitted effect of over 30% in size; further: potency means the concentration at half of the fitted maximal effect;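 on viability: 100% = DMSO control wells and 0% = empty wells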
# Summary of the method: as §1
# [3] = Quantitative highthroughput screen to assess conditional lethalithy of P12 Ichikawa cells grown in Human Plasma-Like Medium with dialyzed fetal bovine serum (HPLM+ds) (AID 1963879); conditions: ATP luminescence, 48 h; Potency: viability; series mostly up to 45.8 µM; further: nearly all actives have a fitted effect of over 35% in size; further: potency means the concentration at half of the fitted maximal effect
# Summary of the method: as §1
# [4] = Quantitative highthroughput screen to assess conditional lethalithy of P12 Ichikawa cells grown in RPMI1640 with dialyzed fetal bovine serum (RPMI+ds) (AID 1963880); conditions: ATP luminescence, 48 h; Potency: P12-Ichikawa viability; series mostly up to 45.8 µM; further: nearly all actives have a fitted effect of over 35% in size; further: potency means the concentration at half of the fitted maximal effect;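 on viability: 100% = DMSO wells and 0% = empty wells on each plate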
# Summary of the method: as §1
# [5] = Quantitative highthroughput screen to assess conditional lethalithy of P12 Ichikawa cells grown in RPMI1640 with untreated serum (RPMI+s) (AID 1963881); conditions: ATP luminescence, 48 h; Potency: viability; series mostly up to 45.8 µM; further: nearly all actives have a fitted effect of over 35% in size; further: potency means the concentration at half of the fitted maximal effect;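 on viability: 100% = DMSO wells and 0% = empty wells without cells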
# Summary of the method: as §1
# [6] = Quantitative highthroughput screen to assess conditional lethalithy of SEM cells grown in Human Plasma-Like Medium with dialyzed fetal bovine serum (HPLM+ds) (AID 1963882); conditions: SEM B-ALL cells in HPLM+ds, CellTiter-Glo viability, 48 h; series mostly up to 45.8 µM; further: nearly all actives have a fitted effect of over 35% in size; further: potency means the concentration at half of the fitted maximal effect
# Summary of the method: as §1
# [7] = Quantitative highthroughput screen to assess conditional lethalithy of SEM cells grown in RPMI1640 with unreated serum (RPMI+s) (AID 1963883); conditions: SEM B-ALL cells, CellTiter-Glo viability, 48 h; series mostly up to 45.8 µM; further: nearly all actives have a fitted effect of over 35% in size; further: potency means the concentration at half of the fitted maximal effect;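 on viability: 100% = DMSO wells and 0% = empty wells without cells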
# Summary of the method: as §1
# [8] = Quantitative highthroughput screen to assess conditional lethalithy of SEM cells grown in RPMI1640 with dialyzed fetal bovine serum (RPMI+ds) (AID 1963884); conditions: SEM B-ALL cells, RPMI+dialyzed FBS, CellTiter-Glo viability, 48 h; series mostly up to 45.8 µM; further: nearly all actives have a fitted effect of over 35% in size; further: potency means the concentration at half of the fitted maximal effect;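 on viability: 100% = DMSO control wells and 0% = empty wells without cells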
# Summary of the method: as §1
# [9] = Cellular viability qHTS for adrenocortical cancer (ACC) cell line NCI-H295R (AID 1963990); conditions: CellTiter-Glo ATP luminescence, 48 h; series mostly up to 46.1 µM; further: nearly all actives have a fitted effect of over 60% in size; further: potency means the concentration at half of the fitted maximal effect
# Summary of the method: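 Luminescent ATP read-out (CellTiter-Glo, 20 min RT) after 48 h drug exposure of NCI-H295R cells; a titration up to 46 uM final. Data normalized to doxorubicin (100% inhibition) and DMSO (0%); 4-parameter fit gives IC50, max response.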
# [10] = Quantitative highthroughput screen to assess conditional lethalithy of NOMO1 cells grown in Human Plasma-Like Medium with dialyzed fetal bovine serum (HPLM+ds) (AID 1963878); conditions: NOMO1 AML cells in HPLM+ds, CellTiter-Glo viability, 48 h; series mostly up to 45.8 µM; further: nearly all actives have a fitted effect of over 35% in size; further: potency means the concentration at half of the fitted maximal effect;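 on viability: 100% = DMSO wells and 0% = empty wells on each plate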
# Summary of the method: as §1
# [11] = Cellular viability qHTS for adrenocortical cancer (ACC) cell line SW-13 (AID 1963989); conditions: SW-13 ACC cells viability, CellTiter-Glo, 48 h; activity (max response): stronger effect = lower value;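 further: cells grown in serum-free medium with ITS supplement; on the % scale 0 is the no-effect control and ±100 the full control effect; nearly all actives have a fitted effect of over 65% in size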
# Summary of the method: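 SW-13 cells in ITS-supplemented serum-free DMEM were plated overnight, then exposed for 48 h at 37C to compound titrations (up to 46 uM final). Viability was read by CellTiter-Glo luminescence; four-parameter logistic fits gave IC50 and efficacy.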
Compound,Potency [1],Potency [2],Potency [3],Potency [4],Potency [5],Potency [6],Potency [7],Potency [8],Potency [9],Potency [10],activity (max response) [11]
CC(=O)Nc1cccc(-n2c(=O)n(C3CC3)c(=O)c3c(Nc4ccc(I)cc4F)n(C)c(=O)c(C)c32)c1,0.332 µM (active),0.209 µM (active),2.64 µM (active),4.69 µM (active),3.72 µM (active),2.35 µM (active),1.48 µM (active),1.87 µM (active),inactive,–,–
CN[C@H]1[C@@H](O)[C@@H]2O[C@@H]3O[C@H](C)CC(=O)[C@]3(O)O[C@@H]2[C@@H](NC)[C@H]1O,inactive,inactive,inactive,inactive,inactive,inactive,inactive,–,–,–,–
CC=CC1=C(C(=O)O)N2C(=O)[C@H](NC(=O)[C@H](N)c3ccc(O)cc3)[C@@H]2SC1,1.18 µM (active),2.64 µM (active),9.35 µM (active),13.2 µM (active),9.35 µM (active),inactive,inactive,inactive,–,–,–
CC1(C)OC2=C(C(=O)c3ccccc3C2=O)[C@H](NCc2ccccc2)[C@H]1O,4.18 µM (active),9.35 µM (active),14.8 µM (active),16.6 µM (active),8.33 µM (active),11.8 µM (active),–,16.6 µM (active),–,–,–
C[C@@H](Cc1cc2c(c(C(N)=O)c1)N(CCCO)CC2)NCCOc1ccccc1OCC(F)(F)F,inactive,inactive,inactive,inactive,inactive,inactive,inactive,inactive,–,–,–
CC1(C)[C@H](O[C@H]2O[C@H](C(=O)O)[C@@H](O)[C@H](O)[C@H]2O[C@@H]2O[C@H](C(=O)O)[C@@H](O)[C@H](O)[C@H]2O)CC[C@@]2(C)[C@H]1CC[C@]1(C)[C@H]2C(=O)C=C2[C@H]3C[C@@](C)(C(=O)O)CC[C@]3(C)CC[C@]21C,inactive,inactive,inactive,inactive,inactive,inactive,inactive,inactive,–,–,–
COC(=O)N[C@H](C(=O)N1CCC[C@@H]1c1ncc(-c2ccc(-c3ccc(-c4cnc([C@@H]5CCCN5C(=O)[C@@H](NC(=O)OC)C(C)C)[nH]4)cc3)cc2)[nH]1)C(C)C,inactive,inactive,inactive,inactive,inactive,inactive,–,–,–,–,–
Nc1ncnc2c1ncn2[C@@H]1O[C@@H](CO)[C@H](O)[C@H]1O,inactive,inactive,inactive,inactive,–,–,–,–,–,–,–
COc1ccc2nc(S(=O)Cc3ncc(C)c(OC)c3C)[nH]c2c1 (configuration not stated),inactive,inactive,inactive,inactive,inactive,inactive,inactive,inactive,inactive,–,–
CC(CCc1ccc(O)cc1)NCCc1ccc(O)c(O)c1 (configuration not stated),inactive,inactive,–,–,–,–,20.9 µM (active),20.9 µM (active),inactive,inactive,-9.68% (inactive)
CC[C@H](NC(=O)[C@H](C)NC)C(=O)N1C[C@@H](O)C[C@H]1Cc1c(-c2[nH]c3cc(F)ccc3c2C[C@H]2C[C@H](O)CN2C(=O)[C@H](CC)NC(=O)[C@H](C)NC)[nH]c2cc(F)ccc12,0.935 µM (active),2.35 µM (active),2.96 µM (active),2.64 µM (active),3.32 µM (active),–,–,–,–,–,–
CCN(CC)CCOc1ccc(Cc2ccccc2)cc1,10.5 µM (active),inactive,–,–,–,–,–,8.33 µM (active),18.4 µM (active) and inactive,7.43 µM (active),-24% (inactive)
CN1CCC[C@H]1CCO[C@](C)(c1ccccc1)c1ccc(Cl)cc1,inactive,inactive,inactive,inactive,inactive,inactive,inactive,inactive,–,–,–
Nc1ccn([C@@H]2O[C@H](CO)[C@H](O)C2(F)F)c(=O)n1,0.0833 µM (active),0.0833 µM (active),0.0833 µM (active),0.0526 µM (active),0.0743 µM (active),0.0118 µM (active),0.0166 µM (active),0.0059 µM (active),–,–,–
C=C1[C@H](n2cnc3c(=O)[nH]c(N)nc32)C[C@H](O)[C@H]1CO,18.7 µM (active),3.72 µM (active),2.64 µM (active),1.18 µM (active),2.96 µM (active),0.187 µM (active),0.526 µM (active),0.0469 µM (active),–,–,–
CC(C)(O)Cn1c(NC(=O)c2ccc(-c3cn[nH]c3)s2)nc2cc(CN3CCOCC3)ccc21,4.18 µM (active),4.18 µM (active),2.35 µM (active),2.35 µM (active),2.96 µM (active),0.105 µM (active),0.0662 µM (active),0.0935 µM (active),–,–,–
Cc1cncc2cccc(S(=O)(=O)N3CCCN(C(=O)CN)C[C@@H]3C)c12,5.9 µM (active),4.18 µM (active),5.26 µM (active),6.62 µM (active),6.62 µM (active),–,5.26 µM (active),4.18 µM (active),inactive,–,-18.3% (inactive)
C[C@@]12C(=O)OC(=O)[C@@]1(C)C1CCC2O1,8.33 µM (active),7.43 µM (active),8.33 µM (active),9.35 µM (active),9.35 µM (active),8.33 µM (active),–,5.26 µM (active),–,–,–
CCCCC(=O)O[C@]1(C(=O)CO)[C@@H](C)C[C@H]2[C@@H]3CCC4=CC(=O)C=C[C@]4(C)[C@@]3(F)[C@@H](O)C[C@@]21C,inactive,inactive,–,–,–,–,–,–,inactive,inactive,-3.35% (inactive) and -9.39% (inactive)
O=S(=O)(NCCNCC=Cc1ccc(Br)cc1)c1cccc2cnccc12,inactive,inactive,inactive,inactive,inactive,–,–,–,–,–,–
